Screening data from PubChem BioAssay.
TGFb inhibitor = blocks TGF-b signaling; HepG2 CAGA-GFP TGF-b/SMAD3 reporter, GFP fluorescence, 18 h; TGF-beta stimulated, 500 pg/mL final; Potency, µM (top dose mostly 46.1 µM), hits mostly inhibitors; 410,000 tested, 1.2% active; AID 588855; also: nearly all actives have a fitted effect of over 65% in size
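Cell-based qHTS in HEPG2 carrying a CAGA-GFP Smad reporter; compounds added before 500 pg/mL final TGF-beta, 18 h incubation at 37 degrees C, GFP fluorescence quantified per cell by imaging cytometry.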
HT1080-NT tox = kills 2HG-producing HT-1080-NT fibrosarcoma cells; HT-1080-NT fibrosarcoma viability, CellTiter-Glo ATP luminescence, 48 h; Potency, µM (titrated, usually from 46.1 µM), most hits filed as cytotoxic; 360,000 tested, 1.6% active;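 also: NT is the 2HG producing partner of a matched IDH1 knockdown line; nearly all actives have a fitted effect of over 55% in size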
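Viability of the 2HG-overproducing fibrosarcoma line after 48 hours of compound exposure at 37 degrees C was determined by luminescence with CellTiter-Glo, and concentration-effect curves were then fitted and categorized.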
HepG2 tox = kills HepG2 cells in TGF-b inhibitor counter-screen; HepG2 CAGA-GFP viability, ATP luminescence, 18 h; Potency, µM (doses to about 46.1 µM), most hits filed as cytotoxic; 410,000 tested, 0.76% active; AID 588856
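CellTiter-Glo luminescence gave cytotoxicity after 18 hours at 37 degrees C. The cells were HepG2 CAGA-GFP in 1% FBS DMEM, stimulated with 500 pg/mL TGF-beta after compound addition. %Activity was normalised to no-cell wells (complete cell-killing) and DMSO (no toxicity), and curves were fitted and classified.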
HT1080 IDH1KD tx = toxicity to HT-1080 IDH1 knockdown cells (counter line); HT-1080 IDH1 knockdown viability, ATP luminescence, 48 h; Potency, µM (series often up to 46.1 µM), actives largely listed as cytotoxic; 360,000 tested, 2% active; AID 686971
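Luminescent ATP read-out (CellTiter-Glo, 10 min at room temperature) after 48 h compound exposure at 37 °C gave viability of IDH1-knockdown HT-1080 cells. Activity was normalised to DMSO and cell-free wells, then fitted as concentration-response curves.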
S2 tox = reduces viability in counter-screen for ATXN expression inhibitors. AID 651635. 400,000 tested, 0.49% active. S2 cells (HEK-293 line with an ATXN2-luciferase reporter) viability, CellTiter-Fluor protease fluorescence, 24 h. Potency, µM (top dose mostly 56.7 µM), most hits filed as cytotoxic; also: nearly all actives have a fitted effect of over 40% in size
ATXN2 expr inh = ATXN2 expression inhibition. 360,000 tested, 0.72% active. Potency, µM (doses to about 57 µM), actives largely listed as inhibitors. HEK-293 ATXN2-luciferase reporter, luminescence, 24 h; also: nearly all actives have a fitted effect of over 55% in size
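ATXN2-luciferase reporter cells (luciferase flanked by upstream and downstream ATXN2 gene portions) were treated 24 h at 37 °C with compounds at up to 57 uM. SteadyGlo luminescence gave expression; GF-AFC fluorescence gave viability.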
Hits are given with their value; . = inactive; ? = inconclusive; / = no result given; ! = a repeat was not active; [ ] = dose if it differs, or a comment. Sampled rows, rich in hits. Any-hit rate of the full collection: about 3.8%. Calls follow the shape of the dose curve; as a rule, active = well fitted curve in the direction sought with a large enough effect; inconclusive = small, poorly fitted or top-dose-only effect, or another doubt; inactive = no such curve, though single readings can be large; an effect the other way counts as inactive or inconclusive.

SMILES	TGFb inhibitor	HT1080-NT tox	HepG2 tox	HT1080 IDH1KD tx	S2 tox	ATXN2 expr inh
COc1ccccc1Cc1nc2ccccc2nc1SCC(=O)NCc1ccccc1Cl	.	/	.	/	/	/
Cn1c(=NC(=O)CCl)sc2ccccc21	?	5.8µM	11.2µM	6.51µM	31.6µM	?
COc1ccccc1CCn1cnc(-c2ccc(OC)c(OC)c2)c1C(C)C	/	23µM	/	?	?	.
COc1ccc(C(=O)N2N=C(c3cccs3)CC2c2ccccc2O)cc1 (configuration not stated)	?	?	11µM	?	?	.
CC(C)=C[C@@H]1C[C@H](C)[C@H]2CC[C@H](C)c3c(O)c(O)c(C)c1c32	.	.	.	.	.	.
COC(=O)N/N=C/c1ccccc1OCc1ccccc1	.	.	.	.	.	.
CCCCCc1c(-c2ccccc2)ncn1CCc1ccccc1OC	/	?	/	?	?	.
CCC(C(=O)NC(=O)NC(C)=O)c1ccccc1 (configuration not stated)	/	/	/	/	.	.
CCOC(=O)c1sc(NC(=O)CCN2CCN(CC)CC2)c(C(=O)OCC)c1C	?	23.1µM	.	18.4µM	?	?
COC(=O)[C@@H]1CCCN1Cc1ccc2c(c1)CN(Cc1cc(OC)c3c(c1)OCO3)CCO2	/	/	/	/	.	/
Oc1c(Cl)cc(Cl)c2cccnc12	?	?	.	21µM	?	24µM!
Cn1nnnc1SCCNCc1ccc(OCc2ccc(Cl)cc2)cc1	?	/	6.3µM	/	?	.
Cc1cccc(-c2cc3nc(C)cc(NCCCn4ccnc4)n3n2)c1	.	?	.	?	?	.
COc1ccccc1NC(=S)N1CCNC(=O)C1CC(=O)Nc1cccc(C)c1 (configuration not stated)	.	.	.	.	.	.
O=C(NCc1ccncc1)c1cnn(-c2nccc(-c3cccs3)n2)c1C1CC1	/	/	/	/	.	/
CN1CCN(c2nc(-c3ccccc3O)nc3ccccc23)CC1	.	.	.	.	.	.
COc1cc(/C=N/NC(=O)c2ccc(COc3cc(C)ccc3C(C)C)cc2)cc(OC)c1O	.	21µM	.	21µM	.	?
C[C@@H]1CC[C@]2(C(=O)O)CC[C@]3(C)C(=CCC4[C@]56CC[C@@](O)(OC5)C(C)(C)C6CC[C@]43C)C2[C@H]1C (some centres not stated)	?	?	.	?	25µM	?
Cc1csc(N(C)C(=O)CSc2nnc(COc3cccc4ccccc34)o2)n1	?	6.3µM	.	?	.	?
c1ccc(CNc2c(-c3cccc(SC4CCCCC4)c3)nc3ccccn23)cc1	?	?	.	?	?	.
COc1ccc(-c2noc(C3CCCN(C(=O)c4ccc(C)cc4)C3)n2)cc1 (configuration not stated)	?	?	.	16µM	.	.
COC(=O)c1ccc(CCc2cc(O)ccc2O)cc1	.	25.9µM	.	?	?	?
CCC1(C2CCN(C(=O)c3cc4ccccc4o3)CC2)NC(=O)N(CCc2scnc2C)C1=O (configuration not stated)	/	/	/	/	.	/
Nc1nnnn1-c1ccccc1	/	/	/	/	.	.
Cc1ccc(C)c(Nc2ncnc3onc(C)c23)c1	.	/	.	/	.	.
SMILES	TGFb inhibitor	HT1080-NT tox	HepG2 tox	HT1080 IDH1KD tx	S2 tox	ATXN2 expr inh
CC(=O)N1c2ccc(S(=O)(=O)NCCC(=O)Nc3ccc(Br)c(C)c3)cc2CC1C (configuration not stated)	11.2µM	/	.	/	?	.
Cn1ccc2cc(S(=O)(=O)N3CCCC(C(=O)NCc4ccccc4)C3)ccc21 (configuration not stated)	.	/	.	/	.	.
CC(=NNc1ccccc1)C(C)=NNc1ccccc1	.	.	.	.	.	.
O=C(/C=C\c1ccccc1OC(=O)c1ccccc1F)c1cc2ccccc2o1	14µM	16µM	.	?	.	.
COc1cc(C(=O)Nc2ccc(Cl)c(C(F)(F)F)c2)cc(OC)c1OC	.	?	.	.	.	.
C=CCn1c(SCc2c(C)noc2C)nc2ccccc2c1=O	.	0.56µM	.	0.32µM	?	?
CCOC(=O)C1=C(CN2CCN(c3ccc(Cl)cc3)CC2)NC(=O)NC1c1ccc(F)cc1 (configuration not stated)	15.8µM	/	.	/	.	.
COc1ccc(C[C@H]2CN3C(=NC[C@H]3Cc3ccccc3)N2CCNC(=O)CCC2CCCCC2)cc1	?	.	.	.	35µM	35µM
O=C(CC1Sc2ccccc2NC1=O)NNc1ccc(F)cc1 (configuration not stated)	.	?	.	7.3µM	.	.
O=C(Nc1ccc(F)cc1)C(CCc1ccccc1)N1CCN(c2ccncc2)CC1 (configuration not stated)	/	21µM	/	?	/	/
Cc1cc(/C=C2\SC(N)=NC2=O)c(C)n1-c1ccc(F)cc1	.	.	13µM	.	.	.
Cc1nnc(N/N=C/c2ccc(Br)cc2)n1N	?	?	16µM	23µM	.	.
C=CC[C@@H](CC(=O)N[C@H](CO)Cc1ccccc1)C(=O)N[C@H](COC(=O)[C@@H](CC=C)CC(=O)OC(C)(C)C)Cc1c[nH]c2ccccc12	?	?	.	?	?	?
CCOC(=O)c1nnc(-c2ccccc2)nc1Sc1c(Cl)cccc1Cl	10µM	?	.	21µM	?	?
NNc1ncnc2scc(-c3ccc(Cl)cc3)c12	.	.	.	.	.	16µM
CC(=O)OC(C)OC(=O)C(C)c1ccc(-c2ccccc2)c(F)c1 (configuration not stated)	/	/	/	/	.	.
CC1=CC(C)(C)Nc2ccc(OC(=O)CN3C(=O)c4cccc5cccc(c45)C3=O)cc21	.	.	.	.	.	?
O=[N+]([O-])c1cc(S(=O)(=O)Nc2ccccc2)ccc1Nc1ccccc1	?	7.31µM	.	.	.	.
CCc1ccc(-c2cc(C)no2)cc1S(=O)(=O)Nc1cc(OC)c(OC)c(OC)c1	?	/	.	/	/	/
CC(NC(=O)C1CCOCC1)c1nnc2n1CCN(Cc1ccc3cccnc3c1)CC2 (configuration not stated)	/	/	/	/	.	/
CC1CCCN(C(=O)c2ccc3c(=O)n4nc(Nc5ccccc5)sc4nc3c2)C1 (configuration not stated)	.	.	.	.	.	/
COc1cc2c(cc1OC)CN(C(=O)c1cc3ccccc3oc1=O)CC2	?	?	.	16µM	.	.
Cc1cccc(NNC(=O)C2CCC2)c1	.	7.31µM	.	7.31µM	.	/
COC(=O)C1=C(N)Oc2cc(N(C)C)ccc2C1c1ccccc1OC (configuration not stated)	.	?	.	4.1µM	.	.
